# From PubChem BioAssay (EPA / NIEHS)
# Inconclusive results are not listed. Activity calls are given as the source filed them. How the source made its calls, unless noted: active means hit-call score of the fitted dose curve at least 0.9, where 1 is the maximum; inactive means score below 0.9.
# Assays:
# [1] = read-out: Monocyte Chemoattractant Protein-1 (MCP1), CCL2 (gene 6347); assay: BSK_SAg_MCP1: BioMAP Diversity Plus: SAg Assay for Monocyte Chemoattractant Protein-1 (MCP1) Biomarker Activity (AID 2283090); settings: primary human HUVEC with PBMC; actives raise or lower the signal
# Procedure, shortened: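 MCP-1 levels in the endothelial–PBMC SAg co-culture were quantified by ELISA at 24 h post-dosing; both increases and decreases versus DMSO scored. Cytotoxicity monitored by SRB total protein in parallel cultures.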
# [2] = read-out: E-selectin (Homo sapiens) (UniProt P16581); assay: BSK_SAg_Eselectin: BioMAP Diversity Plus: SAg Assay for Eselectin Biomarker Activity (AID 2283091); settings: primary human HUVEC with PBMC; actives raise or lower the signal
# Procedure, shortened: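 Cell-surface E-selectin is read by ELISA at 24 h in the SAg co-culture of HUVEC and PBMC. Curves are fitted in both directions relative to DMSO. Parallel SRB total-protein staining tracks overt toxicity.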
# [3] = read-out: Monokine induced gamma interferon (MIG), CXCL9 (gene 4283); assay: BSK_SAg_MIG: BioMAP Diversity Plus: SAg Assay for Monokine induced gamma interferon (MIG) Biomarker Activity (AID 2283092); settings: primary human HUVEC with PBMC; actives raise or lower the signal
# Procedure, shortened: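 ELISA readout of MIG/CXCL9; primary human umbilical vein endothelial cells co-cultured with peripheral blood mononuclear cells; 24 h post-dose; gain/loss fit vs DMSO baseline.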
# [4] = BSK_SAg_PBMCCytotoxicity: PBMC Cytotoxicity Assessment in the BioMAP Diversity Plus: SAg Assay (AID 2283093); settings: primary human HUVEC with PBMC;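 further: PBMC viability measured as Alamar Blue reduction fluorescence at 546/580 nm; fitted both ways against DMSO so a hit may be loss or gain of signal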;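 on AC50: PBMC superantigen activated with SEB plus TSST-1 one hour after compound addition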
# Procedure, shortened: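 Compound added to 75,000 PBMC/well for 1 h; SEB and TSST-1 then added at 20 ng/mL final each; 90 h incubation; Alamar Blue 6 h; read 546/580 nm ex/em. Activity fitted bidirectionally relative to DMSO baseline.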
# [5] = read-out: Interleukin-8 (IL8), CXCL8 (gene 3576); assay: BSK_SAg_IL8: BioMAP Diversity Plus: SAg Assay for Interleukin-8 (IL8) Biomarker Activity (AID 2283094); settings: primary human HUVEC with PBMC; actives raise or lower the signal
# Procedure, shortened: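 Human umbilical vein endothelial cells co-cultured with PBMC, stimulated with superantigen; IL-8 measured by ELISA 24 h after chemical dosing. Bidirectional fitting versus DMSO; SRB staining in parallel cultures tracks cytotoxicity.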
# [6] = BSK_SAg_Proliferation: Cell Proliferation Assessment in the BioMAP Diversity Plus: SAg Assay (AID 2283095); settings: primary human HUVEC with PBMC
# Procedure, shortened: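 Human umbilical vein endothelial cells co-cultured with PBMC; sulforhodamine B total-protein staining (0.1% SRB after 10% TCA fixation, absorbance 560 nm) at 96 h in sub-confluent culture. Fitted bidirectionally against DMSO.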
# [7] = BSK_SAg_SRB: Viability Assessment in the BioMAP Diversity Plus: SAg Assay (AID 2283096); settings: primary human HUVEC with PBMC;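 further: cells read one day after compound addition; hits may be either gain or loss of signal compared with DMSO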
# Procedure, shortened: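 Total protein by sulforhodamine B staining, 24 h after dosing, in HUVEC–PBMC co-culture; DMSO-referenced bidirectional fitting.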
# [8] = target: human CYP1A2, CYP1A2 (gene 1544) (UniProt P05177); assay: NVS_ADME_hCYP1A2: NovaScreen (NVS) CYP450-related Enzyme Activity (ADME) Assay for human CYP1A2 (AID 2283102; active means hit-call score of the fitted dose curve at least 0.9, where 1 is the maximum;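 further: potency for inhibition since loss of fluorescence marks reduced CYP1A2 activity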)
# human CYP1A2, CYP1A2 (gene 1544), sequence (P05177 whole entry, looked up): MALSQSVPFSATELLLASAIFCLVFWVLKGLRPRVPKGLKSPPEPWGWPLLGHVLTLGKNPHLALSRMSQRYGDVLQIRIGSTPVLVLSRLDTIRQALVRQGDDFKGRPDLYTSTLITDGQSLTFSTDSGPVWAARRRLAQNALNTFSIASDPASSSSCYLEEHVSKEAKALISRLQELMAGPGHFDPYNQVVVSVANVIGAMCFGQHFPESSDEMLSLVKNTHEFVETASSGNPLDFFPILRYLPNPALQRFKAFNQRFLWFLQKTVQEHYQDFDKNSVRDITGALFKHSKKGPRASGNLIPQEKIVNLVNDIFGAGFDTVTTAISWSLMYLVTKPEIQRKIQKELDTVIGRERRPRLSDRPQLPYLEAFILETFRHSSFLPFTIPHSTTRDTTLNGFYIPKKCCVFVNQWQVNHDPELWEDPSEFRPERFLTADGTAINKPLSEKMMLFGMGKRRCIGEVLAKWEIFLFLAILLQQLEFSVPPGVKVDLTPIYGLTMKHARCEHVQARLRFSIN
# Procedure, shortened: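 Enzyme activity of insect-cell-expressed human CYP1A2 measured by fluorescence 0.5 h after compound addition, relative to acetonitrile. Compounds first tested in duplicate at 10 uM, actives followed up in concentration series.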
# [9] = target: rat CYP1A2, Cyp1a2 (gene 24297) (UniProt P04799); assay: NVS_ADME_rCYP1A2: NovaScreen (NVS) CYP450-related Enzyme Activity (ADME) Assay for rat CYP1A2 (AID 2283115; active means hit-call score of the fitted dose curve at least 0.9, where 1 is the maximum)
# rat CYP1A2, Cyp1a2 (gene 24297), sequence (P04799 whole entry, looked up): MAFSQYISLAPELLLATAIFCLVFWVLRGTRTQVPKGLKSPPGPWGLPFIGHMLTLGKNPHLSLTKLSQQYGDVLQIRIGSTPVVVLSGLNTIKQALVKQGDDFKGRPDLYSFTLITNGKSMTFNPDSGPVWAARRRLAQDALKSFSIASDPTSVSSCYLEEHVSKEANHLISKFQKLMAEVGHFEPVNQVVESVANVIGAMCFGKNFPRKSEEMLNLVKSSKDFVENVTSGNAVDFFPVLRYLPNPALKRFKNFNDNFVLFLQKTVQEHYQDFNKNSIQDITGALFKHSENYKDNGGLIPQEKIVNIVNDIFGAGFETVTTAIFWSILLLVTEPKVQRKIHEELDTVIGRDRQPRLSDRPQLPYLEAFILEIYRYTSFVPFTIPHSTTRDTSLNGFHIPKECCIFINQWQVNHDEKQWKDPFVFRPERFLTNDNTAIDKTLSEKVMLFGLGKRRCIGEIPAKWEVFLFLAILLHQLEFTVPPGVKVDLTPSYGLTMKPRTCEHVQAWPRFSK
# Procedure, shortened: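 Cell-free recombinant rat enzyme with fluorogenic substrate, read by fluorescence intensity 1 hour after dosing. Loss of signal versus acetonitrile negative control; primary screen at 10 uM in duplicate, actives followed in concentration series.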
# [10] = target: human CYP2D6, CYP2D6 (gene 1565) (UniProt P10635); assay: NVS_ADME_hCYP2D6: NovaScreen (NVS) CYP450-related Enzyme Activity (ADME) Assay for human CYP2D6 (AID 2283107; active means hit-call score of the fitted dose curve at least 0.9, where 1 is the maximum)
# human CYP2D6, CYP2D6 (gene 1565), sequence (P10635 whole entry, looked up): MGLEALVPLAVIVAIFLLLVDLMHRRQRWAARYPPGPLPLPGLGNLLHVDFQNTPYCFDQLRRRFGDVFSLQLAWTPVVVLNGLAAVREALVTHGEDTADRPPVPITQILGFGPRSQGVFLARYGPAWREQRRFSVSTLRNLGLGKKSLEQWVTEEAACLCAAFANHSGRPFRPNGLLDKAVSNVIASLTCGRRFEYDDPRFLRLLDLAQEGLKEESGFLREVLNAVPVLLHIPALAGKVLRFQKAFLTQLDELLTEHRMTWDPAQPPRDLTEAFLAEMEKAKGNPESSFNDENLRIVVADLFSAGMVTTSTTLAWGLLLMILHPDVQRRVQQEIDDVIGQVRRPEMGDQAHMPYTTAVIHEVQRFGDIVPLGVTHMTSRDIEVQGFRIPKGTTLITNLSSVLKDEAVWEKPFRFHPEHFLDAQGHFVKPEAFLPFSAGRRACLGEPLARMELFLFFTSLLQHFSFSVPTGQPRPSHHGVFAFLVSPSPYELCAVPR
# Procedure, shortened: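 Fluorescence readout of recombinant CYP2D6 (insect-cell derived) activity after 1 h incubation with test chemical. Acetonitrile served as baseline, loss-of-signal direction. Single-concentration duplicate screening at 10 uM preceded concentration-response retesting.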
# [11] = target: Cytochrome P450 2C19 (Homo sapiens) (UniProt P33261); assay: NVS_ADME_hCYP2C19: NovaScreen (NVS) CYP450-related Enzyme Activity (ADME) Assay for human CYP2C19 (AID 2283113; active means hit-call score of the fitted dose curve at least 0.9, where 1 is the maximum;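 on AC50: potency for inhibition seen as loss of fluorescent signal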)
# Procedure, shortened: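 Compounds first screened in duplicate at 10 uM, then confirmed in concentration series. Insect-cell-expressed human CYP2C19 turned over a fluorogenic substrate, and fluorescence was read after 1 h. Inhibition taken as signal loss relative to acetonitrile.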
# E-selectin (Homo sapiens), sequence (P16581 whole entry, looked up): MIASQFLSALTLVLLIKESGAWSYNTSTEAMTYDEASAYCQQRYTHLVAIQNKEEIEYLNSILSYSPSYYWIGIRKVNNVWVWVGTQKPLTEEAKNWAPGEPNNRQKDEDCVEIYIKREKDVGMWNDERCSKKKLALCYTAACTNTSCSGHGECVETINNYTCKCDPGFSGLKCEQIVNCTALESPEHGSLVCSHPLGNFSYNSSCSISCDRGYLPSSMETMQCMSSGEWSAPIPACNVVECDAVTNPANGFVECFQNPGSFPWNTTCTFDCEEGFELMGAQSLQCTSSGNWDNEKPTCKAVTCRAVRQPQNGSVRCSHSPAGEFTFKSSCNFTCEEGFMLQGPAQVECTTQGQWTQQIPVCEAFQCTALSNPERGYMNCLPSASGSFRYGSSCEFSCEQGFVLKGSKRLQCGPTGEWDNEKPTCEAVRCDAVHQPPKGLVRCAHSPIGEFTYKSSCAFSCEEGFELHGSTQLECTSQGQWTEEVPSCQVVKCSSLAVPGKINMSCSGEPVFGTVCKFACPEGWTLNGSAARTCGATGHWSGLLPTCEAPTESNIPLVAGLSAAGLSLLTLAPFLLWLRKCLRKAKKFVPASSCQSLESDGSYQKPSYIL
structure (smiles),measurement,setting,value
COCC(C)N(C(=O)CCl)c1c(C)csc1C (stereo not given),outcome,[1],inactive
same,AC50,[2],10.7 µM (active)
same,outcome,[3],inactive
same,outcome,[4],inactive
same,outcome,[5],inactive
same,outcome,[6],inactive
same,outcome,[7],inactive
Nc1c(Cl)c(Cl)nc(C(=O)O)c1Cl,outcome,[1],inactive
same,outcome,[2],inactive
same,outcome,[3],inactive
same,outcome,[4],inactive
same,outcome,[5],inactive
same,outcome,[6],inactive
same,outcome,[7],inactive
Nc1cnn(-c2ccccc2)c(=O)c1Cl,outcome,[1],inactive
same,outcome,[2],inactive
same,outcome,[3],inactive
same,outcome,[4],inactive
same,outcome,[5],inactive
same,outcome,[6],inactive
same,outcome,[7],inactive
CC(C)N1C(=O)N(c2ccccc2)CSC1=NC(C)(C)C,AC50,[1],34.5 µM (active)
same,AC50,[2],27.3 µM (active)
same,AC50,[3],38.8 µM (active)
same,AC50,[4],32.2 µM (active)
same,AC50,[5],26.3 µM (active)
same,AC50,[6],27.4 µM (active)
same,AC50,[7],27.8 µM (active)
C=CCOC(=O)C(C)(C)OC(=O)c1cc(-n2c(=O)cc(C(F)(F)F)n(C)c2=O)ccc1Cl,outcome,[1],inactive
same,AC50,[2],31.1 µM (active)
same,outcome,[3],inactive
same,outcome,[4],inactive
same,outcome,[5],inactive
same,outcome,[6],inactive
same,outcome,[7],inactive
O=c1n(Cl)c(=O)n(Cl)c(=O)n1Cl,AC50,[1],11.6 µM (active)
same,outcome,[2],inactive
same,outcome,[3],inactive
same,outcome,[4],inactive
same,outcome,[5],inactive
same,outcome,[6],inactive
same,outcome,[7],inactive
COCC(=O)N(c1c(C)cccc1C)C(C)C(=O)OC (stereo not given),outcome,[1],inactive
same,outcome,[2],inactive
same,outcome,[3],inactive
same,outcome,[4],inactive
same,outcome,[5],inactive
same,outcome,[6],inactive
same,AC50,[7],26.1 µM (active)
N#Cc1c[nH]cc1-c1cccc2c1OC(F)(F)O2,AC50,[1],20.4 µM (active)
same,outcome,[2],inactive
same,outcome,[3],inactive
same,outcome,[4],inactive
same,AC50,[5],27.4 µM (active)
same,AC50,[6],20 µM (active)
same,AC50,[7],13.1 µM (active)
same,AC50,[8],353 nM (active)
same,outcome,[9],inactive
Cc1ccc(N=CN(C)C=Nc2ccc(C)cc2C)c(C)c1,AC50,[1],30.9 µM (active)
same,AC50,[2],26.5 µM (active)
same,AC50,[3],30.7 µM (active)
same,AC50,[4],34.9 µM (active)
same,outcome,[5],inactive
same,AC50,[6],21.7 µM (active)
same,AC50,[7],33.2 µM (active)
same,outcome,[10],inactive
same,AC50,[11],5.27 µM (active)
COP(=O)(OC)O/C(C)=C/C(=O)N(C)C,outcome,[1],inactive
same,outcome,[2],inactive
same,outcome,[3],inactive
same,outcome,[4],inactive
same,outcome,[5],inactive
same,outcome,[6],inactive
same,outcome,[7],inactive
same,outcome,[11],inactive
